From the supplement of paper PMC6555819

Assays:
Test in all cases: PBM binding z-score (relative to random genomic background probes); higher = stronger binding; sequences stand for … in GC…GCGATTGACAGCGTAGAATGAAGG
[1] = test system: FXR:RXRa (NR concentration 270 nM, RXRa partner concentration 90 nM)
Outline: (§1)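 Ligand-free nuclear receptor dimers were bound for 1 h to custom Agilent 4×180K protein-binding microarrays. Detection used antibodies against each partner (one per run). Binding z-scores rest on regression-normalized fluorescence, with random background probes as the reference.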

[2] = test system: LXRa:RXRa (NR concentration 270 nM, RXRa partner concentration 90 nM)
Outline: as §1

[3] = test system: LXRa homodimer (NR concentration 270 nM)
Outline: as §1

[4] = test system: LXRb:RXRa (NR concentration 270 nM, RXRa partner concentration 90 nM)
Outline: as §1

[5] = test system: LXRb homodimer (NR concentration 270 nM)
Outline: as §1

[6] = test system: PPARa:RXRa (NR concentration 270 nM, RXRa partner concentration 90 nM)
Outline: as §1

[7] = test system: PPARg:RXRa (NR concentration 180 nM, RXRa partner concentration 90 nM)
Outline: as §1

[8] = test system: PPARg:RXRa 270nM:90nM, anti-RXR (NR concentration 270 nM, RXRa partner concentration 90 nM)
Outline: as §1

[9] = test system: PPARg:RXRa 30nM:10nM, anti-RXR (NR concentration 30 nM, RXRa partner concentration 10 nM)
Outline: as §1

[10] = test system: PPARg:RXRa 90nM:30nM, anti-RXR (NR concentration 90 nM, RXRa partner concentration 30 nM)
Outline: as §1

[11] = test system: PPARg:RXRa DBDmut IVT, anti-RXR (DBD mutation: RXRa K156A/R161A, NR concentration 270 nM, RXRa partner concentration 90 nM)
Outline: as §1

[12] = test system: PPARg:RXRa IVT, anti-PPARg (NR concentration 270 nM, RXRa partner concentration 90 nM)
Outline: as §1

[13] = test system: PPARg DBDmut:RXRa IVT, anti-PPARg (DBD mutation: PPARg1 K132A/R137A, NR concentration 270 nM, RXRa partner concentration 90 nM)
Outline: as §1

[14] = test system: PPARg DBDmut IVT, anti-PPARg (DBD mutation: PPARg1 K132A/R137A, NR concentration 270 nM)
Outline: as §1

[15] = test system: PPARg homodimer (NR concentration 180 nM)
Outline: as §1

[16] = test system: PXR:RXRa (NR concentration 270 nM, RXRa partner concentration 90 nM)
Outline: as §1

[17] = test system: PXR homodimer (NR concentration 270 nM)
Outline: as §1

[18] = test system: RARa:RXR (NR concentration 270 nM, RXRa partner concentration 90 nM)
Outline: as §1

[19] = test system: RARa homodimer (NR concentration 270 nM)
Outline: as §1

[20] = test system: RARb:RXRa (NR concentration 270 nM, RXRa partner concentration 90 nM)
Outline: as §1

Sequence	PBM binding z-score [1]	PBM binding z-score [2]	PBM binding z-score [3]	PBM binding z-score [4]	PBM binding z-score [5]	PBM binding z-score [6]	PBM binding z-score [7]	PBM binding z-score [8]	PBM binding z-score [9]	PBM binding z-score [10]	PBM binding z-score [11]	PBM binding z-score [12]	PBM binding z-score [13]	PBM binding z-score [14]	PBM binding z-score [15]	PBM binding z-score [16]	PBM binding z-score [17]	PBM binding z-score [18]	PBM binding z-score [19]	PBM binding z-score [20]
ATATGTAGGTTATCGGGTCATTCACTTTGCGCAT	3.3	3.17	2.13	3.23	1.51	5.02	7.09	6.26	3.66	5.87	7.73	7.65	4.35	2.87	2.48	3.44	1.07	4.15	2.17	2.64
GCGAGTGGGGCAAAGCAGGTTACCATAAGGTTGG	0.592	0.51	-0.115	0.552	-0.338	1.36	0.889	1.12	-0.171	0.35	3.82	2.88	-0.867	-0.658	0.436	0.562	-0.254	0.873	0.0402	1
ATCTCTAGGTAAGACTCAGTTAAGTGAAGAACGC	0.573	0.359	0.508	0.191	0.75	0.00438	0.0664	-0.0342	0.242	-0.00989	1.7	1.21	0.936	1.52	0.709	0.115	0.648	0.211	1.29	0.0635
CCTACTGCGCCAAAGGTCATTGATTCCAATGCTC	5.29	5.64	5.34	5.07	1.91	5.47	6.88	7.67	6.56	7.79	1.68	3.77	5.21	1.61	3.34	5.66	2.58	5.78	2.4	4.61
TCTGCTAGGTCCGTTGGTCAGCTAACGAGCTGCC	-0.505	-0.6	-1.09	-0.828	-0.736	-0.336	-1.2	-0.0919	0.802	0.586	0.439	-0.053	-0.86	0.217	-1.34	-0.511	-1.26	-0.446	-1.4	-0.0528
CATACAGGGTCAGCTTGGCCAGAGTAGGGACGGC	4.12	2.73	-0.212	1.86	0.138	4.1	2.78	2.88	0.385	1.57	1.04	2.5	0.91	0.462	1.09	2.01	-0.3	2.93	0.544	3.99
AGTCAAAGTTCATCGAGGTAACGTAAGATATGCT	6.65	6	4.5	3.72	1.07	5.27	6.71	6.39	3.74	5.59	0.275	3.44	1.15	1.15	2.53	5.38	9.82	3.97	0.864	5.07
ATCGAAAGATCGAAGGTGAGTATACCCACCCGAA	0.128	-0.167	-0.351	-0.103	-0.379	0.477	0.73	0.539	0.2	0.266	-0.781	0.354	-0.115	-0.0294	-0.0886	0.0692	-0.598	0.121	0.67	0.215
TCTATTAGTTGAAGGGCAACCTACGAGTCCGTTT	0.82	0.87	0.394	0.789	0.451	0.702	0.121	1.88	3.44	2.53	2.23	0.488	0.411	0.817	1.5	0.858	1.18	0.893	1.08	1.57
CAAACTTGGTCAAAGGTCAAAGTCGAGCCAACCA	6.18	6.18	4.48	5.67	2.36	6.84	11.5	10	10.4	11.2	3.33	6.48	1.57	0.873	4.08	6.01	1.58	7.69	1.5	5.11
CGTCCAGGGTCAAGGTCAGTGAAAGAGACTCGAA	7.27	4.72	0.165	4.58	-0.131	6.04	6.91	6.41	3.27	5.71	1.82	4.14	0.455	0.241	3.01	4.77	0.845	5.13	1.53	5.23
CCTAGTTGGCCAGGAGGTCACACACCGGATATGA	4.04	3.22	1.73	3.53	0.178	4.15	2.42	2.91	0.806	2.2	0.473	2.22	0.522	-0.0399	2.61	4.27	1.23	4.66	1.39	3.41
TAACCTAGGTCATGGGCCAGTATACCACGCGAAC	5.24	4.78	1.74	3.44	0.868	4.78	5.73	5.21	2.54	4.41	4.06	5.09	1.44	0.97	2.68	2.19	0.195	3.44	1.11	4.08
CCAAGTAGGTTATGGGGCATTCAGGCAACGGTGA	0.142	0.353	-0.344	0.363	-0.655	2.93	5.23	5.69	4.33	5.84	5.49	4.96	0.251	0.296	1.18	-0.156	-0.101	0.207	0.919	1.05
GCTTGGAGGACAAGGTCAGAGCTTTGTCCGTAGA	1.44	1.7	-0.316	1.03	-0.782	2.48	0.977	1.88	0.0499	1.35	1.24	1.71	-1.32	-1.05	0.764	1.76	-0.385	2.05	-0.509	3.48
